PubChem BioAssay (Tox21)
“And” between values parts separate entries of the source, which are not always exact repeats. Equal entries are not always repeated. Some compounds were tested as several samples or in several runs, with calls that do not always agree. The source made the active and inactive calls. Where a call stands in place of a potency, no number is given. Unless noted, calls come from the whole dose curve; as a rule, active = well fitted curve in the direction sought with a large enough effect in the repeat runs; inconclusive = weak or mixed curves; inactive = no such curve, though single readings can be large; an effect the other way counts as inactive or inconclusive.

How the values were obtained:
[1] = qHTS assay to identify small molecule antagonists of the thyroid receptor (TR) signaling pathway - cell viability counter screen (AID 743064); note: nearly all actives have a fitted effect of over 50% in size; note: potency is the fitted concentration of half-maximal effect
In short: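 In-well cytotoxicity read by CellTiter-Fluor (30 min, 37 C) following 23.5 h exposure of GH3 cells bearing a TRE-luciferase sensor. Compounds were added alongside 1 nM (final) T3 to drive TR transactivation.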

[2] = qHTS assay to identify small molecule antagonists of the thyroid receptor (TR) signaling pathway (AID 743065); note: nearly all actives have a fitted effect of over 55% in size; note: potency is the fitted concentration of half-maximal effect
In short: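 GH3.TRE-Luc rat pituitary cells (two TREs driving luciferase) were dosed with compound, then stimulated with 1 nM T3 (final) for 23.5 h at 37 C. ONE-Glo luminescence was the read-out, with CellTiter-Fluor fluorescence as the cytotoxicity counter-screen.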

[3] = tested on: thyroid hormone receptor (rat, GH3 cells); experiment: qHTS assay to identify small molecule agonists of the thyroid receptor (TR) signaling pathway (AID 743066; calls by dose curve)
[4] = qHTS assay to identify small molecule antagonists of the estrogen receptor alpha (ER-alpha) signaling pathway - cell viability counter screen (AID 743074; calls by dose curve; note: nearly all actives have a fitted effect of over 45% in size)
[5] = qHTS assay to identify small molecule antagonists of the estrogen receptor alpha (ER-alpha) signaling pathway using the BG1 cell line - cell viability counter screen (AID 743081);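 note: compound given together with 17beta-estradiol as the ER stimulus; series mostly up to about 70 µM; nearly all actives have a fitted effect of over 45% in size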
Aromatase (Homo sapiens) = Aromatase (Homo sapiens) (UniProt P11511); experiment: qHTS assay to identify aromatase inhibitors (AID 743083); note: series mostly up to about 70 µM; nearly all actives have a fitted effect of over 55% in size
Sequence of Aromatase (Homo sapiens) (P11511 whole entry, looked up): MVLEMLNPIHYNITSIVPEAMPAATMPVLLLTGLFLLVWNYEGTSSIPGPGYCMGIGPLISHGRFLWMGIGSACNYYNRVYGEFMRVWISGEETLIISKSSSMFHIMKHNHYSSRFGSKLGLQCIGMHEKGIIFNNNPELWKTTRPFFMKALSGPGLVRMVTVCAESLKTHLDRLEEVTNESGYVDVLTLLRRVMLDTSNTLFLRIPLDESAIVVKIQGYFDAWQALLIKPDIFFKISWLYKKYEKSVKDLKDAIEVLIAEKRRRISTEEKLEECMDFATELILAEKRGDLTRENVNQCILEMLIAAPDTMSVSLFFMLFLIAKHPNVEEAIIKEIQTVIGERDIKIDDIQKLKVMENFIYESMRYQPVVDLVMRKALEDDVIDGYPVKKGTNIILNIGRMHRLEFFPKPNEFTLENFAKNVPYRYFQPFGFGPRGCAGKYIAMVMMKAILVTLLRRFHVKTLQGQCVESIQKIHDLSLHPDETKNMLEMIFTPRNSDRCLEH

[6] = qHTS assay to identify aromatase inhibitors - cell viability counter screen (AID 743084);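 note: cells stimulated with testosterone during compound exposure; nearly all actives have a fitted effect of over 55% in size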; note: potency is the fitted concentration of half-maximal effect
[7] = target: Aryl hydrocarbon receptor (Homo sapiens) (UniProt P35869); experiment: qHTS assay to identify small molecule that activate the aryl hydrocarbon receptor (AhR) signaling pathway (AID 743085);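 note: HG2L7.5c1 human HepG2 liver cells with stably integrated DRE-driven firefly reporter; series mostly up to about 70 µM; nearly all actives have a fitted effect of over 15% in size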
Sequence of Aryl hydrocarbon receptor (Homo sapiens) (P35869 whole entry, looked up): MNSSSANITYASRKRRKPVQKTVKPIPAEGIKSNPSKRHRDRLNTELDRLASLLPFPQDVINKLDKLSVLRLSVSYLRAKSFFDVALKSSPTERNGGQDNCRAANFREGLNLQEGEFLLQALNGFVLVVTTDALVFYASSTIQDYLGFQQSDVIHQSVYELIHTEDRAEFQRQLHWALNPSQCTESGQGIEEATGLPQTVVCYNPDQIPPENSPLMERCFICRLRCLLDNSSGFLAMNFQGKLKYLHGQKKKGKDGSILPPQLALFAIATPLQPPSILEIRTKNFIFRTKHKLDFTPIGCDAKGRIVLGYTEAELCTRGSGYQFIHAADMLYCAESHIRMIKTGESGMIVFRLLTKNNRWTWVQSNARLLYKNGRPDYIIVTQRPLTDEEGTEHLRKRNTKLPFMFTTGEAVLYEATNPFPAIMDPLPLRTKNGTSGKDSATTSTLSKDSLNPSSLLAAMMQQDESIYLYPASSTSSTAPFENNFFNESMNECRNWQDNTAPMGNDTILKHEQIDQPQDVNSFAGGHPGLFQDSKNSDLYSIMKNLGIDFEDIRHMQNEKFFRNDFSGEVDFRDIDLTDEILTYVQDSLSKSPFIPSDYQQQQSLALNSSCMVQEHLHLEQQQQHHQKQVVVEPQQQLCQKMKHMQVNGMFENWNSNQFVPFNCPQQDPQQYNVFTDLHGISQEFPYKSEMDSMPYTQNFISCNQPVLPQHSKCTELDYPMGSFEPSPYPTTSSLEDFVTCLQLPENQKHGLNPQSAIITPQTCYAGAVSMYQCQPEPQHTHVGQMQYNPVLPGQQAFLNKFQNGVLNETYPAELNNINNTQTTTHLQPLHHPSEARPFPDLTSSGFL
In short: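 Luminescence (ONE-Glo) from a dioxin-responsive-element luciferase reporter in HG2L7.5c1 HepG2 cells after 24 hr compound exposure at 37C; viability measured by CellTiter-Fluor fluorescence beforehand.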

[8] = qHTS assay to identify small molecule that activate the aryl hydrocarbon receptor (AhR) signaling pathway - cell viability counter screen (AID 743086); note: nearly all actives have a fitted effect of over 45% in size; note: potency is the fitted concentration of half-maximal effect
In short: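 HepG2-AhR-luc (HG2L7.5c1) cells, 4000/well, treated 24 h at 37 C with compound; viability measured as CellTiter-Fluor fluorescence after 30 min in the same wells as the luciferase read.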

[9] = target: Peroxisome proliferator-activated receptor gamma (Homo sapiens) (UniProt P37231); experiment: qHTS assay to identify small molecule agonists of the peroxisome proliferator-activated receptor gamma (PPARg) signaling pathway (AID 743094; active = well fitted activation curve with a large enough effect in the signal ratio in the repeat runs, not every such curve was filed as active; inconclusive = weak or mixed curves, or effect the other way; inactive = no such curve, though single readings can be large or run the other way; the % refers to the signal ratio)
Sequence of Peroxisome proliferator-activated receptor gamma (Homo sapiens) (P37231 whole entry, looked up): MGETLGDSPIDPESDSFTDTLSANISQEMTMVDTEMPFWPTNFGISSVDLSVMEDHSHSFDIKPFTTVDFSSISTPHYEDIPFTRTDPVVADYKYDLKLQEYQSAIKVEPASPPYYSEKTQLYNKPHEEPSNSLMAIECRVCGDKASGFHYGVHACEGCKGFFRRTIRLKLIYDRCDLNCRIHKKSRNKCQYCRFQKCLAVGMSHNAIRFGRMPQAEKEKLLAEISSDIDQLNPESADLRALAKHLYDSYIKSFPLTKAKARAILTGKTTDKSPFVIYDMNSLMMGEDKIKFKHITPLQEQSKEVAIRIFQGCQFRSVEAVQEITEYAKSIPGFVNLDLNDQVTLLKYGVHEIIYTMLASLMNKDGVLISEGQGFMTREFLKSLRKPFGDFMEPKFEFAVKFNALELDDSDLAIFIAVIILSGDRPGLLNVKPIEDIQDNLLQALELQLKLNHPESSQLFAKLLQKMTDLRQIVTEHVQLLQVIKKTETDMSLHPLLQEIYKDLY
In short: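 Reporter activation was scored by fluorescence of cleaved LiveBLAzer B/G substrate (1 h, room temperature) in PPARg-bla HEK293H cells previously treated 17 h at 37C with DMSO-dissolved compounds.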

[10] = qHTS assay to identify small molecule antagonists of the peroxisome proliferator-activated receptor gamma (PPARg) signaling pathway - cell viability counter screen (AID 743194); note: nearly all actives have a fitted effect of over 55% in size; note: potency is the fitted concentration of half-maximal effect
In short: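 Cytotoxicity counter screen in PPARg-bla HEK293H cells, same wells as reporter assay. Compounds plus 50 nM rosiglitazone (final) for 17 h at 37 C, then viability read by CellTiter-Glo luminescence.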

[11] = qHTS assay for small molecule agonists of the antioxidant response element (ARE) signaling pathway (AID 743202; active = well fitted activation curve with a large enough effect in the signal ratio in the repeat runs, not every such curve was filed as active; inconclusive = weak or mixed curves, or effect the other way; inactive = no such curve, though single readings can be large or run the other way; the % refers to the signal ratio)
In short: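 HepG2 ARE-bla cells; 16 h treatment at 37 C; FRET-based beta-lactamase fluorescence read after 2 h substrate incubation at room temperature.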

[12] = qHTS assay for small molecule agonists of the antioxidant response element (ARE) signaling pathway - cell viability counter screen (AID 743203; calls by dose curve; note: nearly all actives have a fitted effect of over 55% in size; note: potency is the fitted concentration of half-maximal effect)
In short: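 Viability counter screen: stably transfected ARE-bla HepG2 line, 16 hrs compound exposure at 37C/5% CO2, ATP-based CellTiter-Glo luminescence measured in the reporter wells.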

[13] = qHTS assay for small molecule activators of the heat shock response signaling pathway - cell viability counter screen (AID 743209); note: nearly all actives have a fitted effect of over 50% in size
In short: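 Viability of HSE-bla HeLa cells is measured with CellTiter-Glo in the wells already used for the reporter read. Compound exposure lasts 5 h at 37 C, and luminescence is read after 30 min at room temperature.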

[14] = qHTS assay for small molecule activators of the heat shock response signaling pathway (AID 743210; active = well fitted activation curve with a large enough effect in the signal ratio in the repeat runs, with a control signal flat, not every such curve was filed as active; inconclusive = weak or mixed curves; the % refers to the signal ratio;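 note: HeLa cells with beta-lactamase reporter driven by heat shock elements; series mostly up to about 63 µM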)
In short: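 Following overnight attachment, HSE-bla HeLa cells received test compounds for 5 h at 37 C; beta-lactamase activity was then detected via FRET substrate fluorescence.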

[15] = target: Estrogen receptor (Homo sapiens) (UniProt P03372); experiment: qHTS assay to identify small molecule antagonists of the estrogen receptor alpha (ER-alpha) signaling pathway (AID 743069; active = well fitted curve in the direction sought with a large enough effect in the signal ratio in the repeat runs, not every such curve was filed as active; inconclusive = weak or mixed curves, or effect the other way; inactive = no such curve, though single readings can be large or run the other way; the % refers to the signal ratio)
Sequence of Estrogen receptor (Homo sapiens) (P03372 whole entry, looked up): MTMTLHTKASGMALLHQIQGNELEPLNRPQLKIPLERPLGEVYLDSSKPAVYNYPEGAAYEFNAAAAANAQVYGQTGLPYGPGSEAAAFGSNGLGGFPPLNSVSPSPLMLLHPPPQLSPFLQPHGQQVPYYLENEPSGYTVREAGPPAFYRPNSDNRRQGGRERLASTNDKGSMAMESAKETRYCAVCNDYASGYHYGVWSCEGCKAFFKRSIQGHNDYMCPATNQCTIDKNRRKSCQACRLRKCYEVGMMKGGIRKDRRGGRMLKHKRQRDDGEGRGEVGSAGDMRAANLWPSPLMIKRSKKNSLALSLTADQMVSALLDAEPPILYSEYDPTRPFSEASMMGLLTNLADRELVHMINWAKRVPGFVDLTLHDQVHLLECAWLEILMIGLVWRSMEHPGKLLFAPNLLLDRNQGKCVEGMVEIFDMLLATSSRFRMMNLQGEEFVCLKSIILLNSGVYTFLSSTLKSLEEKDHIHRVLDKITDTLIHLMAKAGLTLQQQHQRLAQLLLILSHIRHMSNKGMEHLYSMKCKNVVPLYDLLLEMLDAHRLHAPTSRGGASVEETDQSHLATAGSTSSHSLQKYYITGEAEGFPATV
In short: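 In this cell-based reporter format, GripTite HEK293 cells harbouring ER-alpha-UAS-bla were grown overnight with 2% charcoal-stripped FBS, dosed with DMSO-dissolved compounds, then challenged with 17beta-estradiol. After 18 hr at 37C, beta-lactamase activity was detected by FRET fluorescence.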

[16] = target: Estrogen receptor (Homo sapiens) (UniProt P03372); experiment: qHTS assay to identify small molecule agonists of the estrogen receptor alpha (ER-alpha) signaling pathway (AID 743075; calls by dose curve; note: potency is the fitted concentration of half-maximal effect)
[17] = target: Estrogen receptor (Homo sapiens) (UniProt P03372); experiment: qHTS assay to identify small molecule agonists of the estrogen receptor alpha (ER-alpha) signaling pathway using the BG1 cell line (AID 743079); note: nearly all actives have a fitted effect of over 20% in size; note: potency is the fitted concentration of half-maximal effect
[18] = qHTS assay to identify small molecule antagonists of the estrogen receptor alpha (ER-alpha) signaling pathway using the BG1 cell line (AID 743080; calls by dose curve;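 note: BG1 cells stimulated with 17beta-estradiol alongside compound; series mostly up to about 70 µM; nearly all actives have a fitted effect of over 25% in size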)
In short: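 Endogenous full-length ER-alpha in BG1-Luc-4E2 cells drives a stably integrated 4×ERE luciferase gene; compounds were tested against 17beta-estradiol over 21.5 h, with luminescence and multiplexed viability fluorescence recorded.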

[19] = target: Peroxisome proliferator-activated receptor gamma (Homo sapiens) (UniProt P37231); experiment: qHTS assay to identify small molecule antagonists of the peroxisome proliferator-activated receptor gamma (PPARg) signaling pathway (AID 743191; calls by dose curve; note: series mostly up to about 63 µM; nearly all actives have a fitted effect of over 30% in size)
In short: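 GeneBLAzer PPARg UAS-bla HEK293H cells, 5 h post-plating, exposed to compounds 17 h at 37C. LiveBLAzer B/G FRET substrate added for 1 h at room temperature; beta-lactamase reporter read by fluorescence intensity.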

Row | SMILES | Potency [1] | Potency [2] | Potency [3] | Potency [4] | Potency [5] | Potency (Aromatase (Homo sapiens)) | Potency [6] | Potency [7] | Potency [8] | outcome [9] | Potency [10] | Potency [11] | Potency [12] | Potency [13] | outcome [14] | Potency [15] | Potency [16] | Potency [17] | Potency [18] | Potency [19]
1 | CCCCCCCCCCC(CO)CCCCCCCC (stereo not drawn) | inactive | inactive | inactive | inactive | inactive | inactive | inactive | inactive | inactive | inactive | inactive | inactive | inactive | inactive | inactive | – | – | – | – | –
2 | CCCCCCCCCCCCCO | inactive | – | inactive | inactive | inactive | inactive | inactive | inactive | inactive | inactive | inactive | inactive | inactive | inactive | inactive | inactive | inactive | inactive | inactive | inactive
3 | CCCOCCO | inactive | – | inactive | inactive | inactive | inactive | inactive | inactive | inactive | inactive | inactive | inactive | inactive | inactive | inactive | – | – | – | – | inactive
4 | C[C@]12CC[C@@H]3c4ccc(O)cc4CC[C@H]3[C@@H]1CC[C@H]2O | – | 9.86 µM (active) and 24.3 µM (active) | inactive | inactive | inactive | – | inactive | inactive | inactive | inactive | inactive | – | inactive | – | inactive | – | – | – | – | –
5 | OC[C@@H](O)[C@@H](O[C@@H]1O[C@H](CO)[C@H](O)[C@H](O)[C@H]1O)[C@H](O)[C@@H](O)CO | – | – | – | inactive | inactive | inactive | inactive | – | inactive | inactive | inactive | inactive | inactive | – | – | inactive | 3.38 µM [inconclusive] (active) and inactive | 596 nM (active) and inactive | inactive | inactive
6 | CC[C@]12CCCN3CCc4c(n(c5ccccc45)[C@@](O)(C(=O)OC)C1)[C@@H]32 | inactive | – | inactive | inactive | inactive | inactive | inactive | – | inactive | inactive | inactive | inactive | inactive | inactive | inactive | – | – | – | – | inactive
7 | NCCN | inactive | – | – | inactive | inactive | inactive | inactive | – | inactive | – | inactive | inactive | inactive | inactive | inactive | inactive | 213 nM [inconclusive] (active) and inactive | 37.6 nM (active) and inactive | inactive | –
8 | CN(C)CCCN1c2ccccc2Sc2ccc(Cl)cc21 | 11.9 µM (active) and 19.3 µM (active) | – | – | inactive | inactive | inactive | 68.6 µM (active) | inactive | 30.6 µM (active) | – | 38.9 µM (active) and 26.6 µM (active) | – | 24.3 µM (active) and 29.8 µM (active) | inactive | – | – | – | – | – | –
